Data taken from the supplement of paper PMC5499739.
In all, about 16,000 sequences were measured (“Z-score”: median about -0.37, highest 2% from about 3.2 on). This excerpt belongs to a sample that is enriched for the highest values.

System: RBM10 RRM1-ZnF (GST-tagged construct)
Assay: RNAcompete 7-mer binding Z-score; higher = stronger binding preference
Procedure: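 RNAcompete: 20 pmol GST-tagged RBM10 RNA-binding constructs were incubated with a designed RNA pool of about 241,000 sequences up to 41 nt (1.5 nmol) on glutathione beads for 30 min at 4 °C and washed. Bound RNAs were identified by microarray hybridisation. Each RNA 7-mer is scored by a one-sided Z-score of its enrichment, computed over probes that contain the 7-mer within longer pool sequences.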

Sequence	RNAcompete 7-mer binding Z-score
UCUUAUC	-0.86
GCGAGGG	3.54
AGAGGGA	2.09
GAUUGGC	0.953
GCGUAGC	-0.0155
UGGUUGA	2.02
AGGAGGC	1.37
UUAGAAU	-0.152
CGGCUUG	-0.324
CUAUGGU	-0.116
GGGCAGG	3.39
CAUCAAG	-0.47
UGGGUGC	2.92
GUGGAAG	3.83
AACGCUG	-0.5
CUAAGAA	-0.331
UGGGGCG	2.54
UGAGCGG	2.38
ACUAGGG	2.03
GACGAAC	-0.181
UUAUAAC	-0.704
GUUGAGG	3.36
UUGGUCA	0.0788
GAUGGGC	2.15

Sequence	RNAcompete 7-mer binding Z-score
UGCUAGA	-0.233
CAGAGGU	1.25
GGGUGAC	3.04
GAUGGAU	2.6
AGAAUGG	3.27
ACCGUAU	-0.746
AUUCAAA	-0.662
GGUGGAA	3.81
AGGGUAG	3.72
AAUGGAA	3.35
AAAGGGG	4.5
ACAUCGA	-0.48
UCUCCCC	-0.587
GAUGGGA	3.76
CCCUUAU	-0.831
CGUGGGA	2.33
GAGGAGG	2.97
GCCCGCC	-0.132
GUCCGAC	-0.662
AAGGGUU	4.07
UGAACAC	-0.347
UGGGAGG	4.4
UGGCGUA	0.316
AGAAGAA	1

Sequence	RNAcompete 7-mer binding Z-score
CCACUGG	-0.152
GAGUGGU	2.46
CGGUGGA	2.43
CGUGGGU	2.81
GGGAUAG	4
GCGGGGA	3.67
GUGAGGA	2.69
GCAAGGU	1.94
UGAAUGG	2.5
GGUUAGU	1.7
GAAGGUG	4.59
CAUCCGC	-0.847
CUGAAUG	-0.285
UUGGGUG	3.83
GUCCGGA	0.0625
AAAUGGU	2.86
UUGGGUA	2.33
GCGUUUA	-0.535
AGGAGUG	2.91
GGGUGGA	4.53
GUGGGCG	3
UCUGGGA	0.508
UGGUGGG	4.74
GGGGGGA	3.3

Sequence	RNAcompete 7-mer binding Z-score
AAGACUC	-0.561
CGUGCGG	1.09
CUCAAAU	-0.698
UGAUGAC	-0.0512
AGGGUCG	1.41
UCAGUAA	-0.461
GACCCCU	-0.704
CAGCAAG	-0.0804
GCAUUCU	-0.785
CGAGGGG	2.86
CGAAGGA	1.62
AGGUUGG	3.06
AUGGAGA	2.62
GAAACGU	-0.00246
UUUCUUA	-0.727
AGCUGGA	0.8
AACGGUG	1.56
AAACCCA	-0.701
GUGUUAA	-0.0447
GGUAUGA	2.19
UUUUAAC	-0.818
CGGUUAG	0.881
GGCUUUA	-0.418
AAUCUAA	-0.617

Sequence	RNAcompete 7-mer binding Z-score
CAUAGGA	0.54
CAGGUAG	2.32
UGGUAGG	2.98
AGGGAUA	4.2
CAAAACG	-0.119
AGGGUAC	2.1
GAUCAGA	0.316
UUCAAAU	-0.607
GAAGACG	1.09
CAGUGGG	2.24
GUUGGGG	4.26
UACGGAA	0.699
ACACUUG	-0.535
ACAUGGA	1.7
CAAGGGG	2.79
AAGGAAC	2.26
GAGGAAA	2.27
UAGCGAU	-0.194
GGGGAGA	3.3
ACUUAUG	-0.655
UAGGGAA	3.15
ACUACUG	-0.428
AUAAAGU	-0.155
GGAUGAA	2.16

Sequence	RNAcompete 7-mer binding Z-score
CGUAGAG	0.381
AGUGGUA	2.01
UAAGGAA	1.64
UUCACGG	-0.448
CGGUUGG	2.56
UGGAACG	2.13
GGGGUUC	1.79
AGCAACA	-0.158
UGGCGGU	1.49
AAUAGGU	1.37
UUCCGGC	-0.649
AGGGGCU	1.35
UAGGGGG	3.97
AGUACAA	-0.158
AGGGUAU	3.69
CAUUCUU	-0.789
CCCGCUC	-0.552
AAACUAG	-0.327
UUGUUAC	-0.373
CGGAGGG	2.91
CCGCACC	-0.509
GGUAAAG	3.32
UGGAUAA	1.15
UCGAAGA	-0.171

Sequence	RNAcompete 7-mer binding Z-score
UGGGGAG	3.36
CGGUGUG	1.72
UGGGUUG	3.04
UUUUUAA	-0.652
AUGGGCU	1.6
AACGGGG	3.45
AGCGGAA	2.07
UAAGGGA	3.27
GGGGGCU	2.22
GAGCGGC	1.44
GGGUGAG	4.36
UUGGUGG	2.48
AAGGGGC	3.13
CGGGGUG	3.76
CUGGGGA	1.76
UUGAGGG	3.4
UGCGGGU	2.92
UUAUGAU	-0.353
GCCCAUA	-0.805
GAAGGAU	3.32
CUGCGGC	0.0138
CGGGUAG	2.18
AUGUAAG	0.397
UCGGGAG	1.12

Sequence	RNAcompete 7-mer binding Z-score
AGACAGG	1.59
UACUUUC	-0.974
ACGCCAU	-0.665
CGUGAGG	1.35
AGUCACG	0.0138
CAAAAGG	0.888
UGCGGGA	1.87
CGGGGGA	3.17
GCGGUGG	2.85
CCCCAAA	-0.6
AACCCCA	-0.483
GAGGCCG	0.0723
AGUAGGU	1.68
GGAUGGA	4.23
CGUGGGC	1.85
ACUCUAA	-0.685
GACGGGU	2.36
GGGGUUG	3.76
AGGAGAU	1.41
ACCAGCC	-0.672
GGGUAAA	3.98
CAUAACA	-0.444
UGGGGUU	3.29
UAAAGGG	2.85

Sequence	RNAcompete 7-mer binding Z-score
AGUCGUG	0.124
AGGGUAA	4.13
AUACAGU	-0.00571
CUAAUUG	-0.617
AGAAUCC	-0.785
GAUGGGU	3.53
CGUGGAA	1.19
GUAGAUG	1.93
GGAGCGA	2.71
AGGGGUU	2.52
AAAUGGC	1.05
UAGGGUC	1.55
UGAAAGG	3.05
AGGUGGG	3.76
AGGCAGG	1.8
CAACGAU	-0.409
AGGUUCA	-0.0285
CGUAGGU	0.949
GAUGAGU	1.06
CAGCUCG	-0.704
UAGGAAA	1.47
GGUGGGC	3.3
UGGGGAA	3.66
AGGAUUG	1.5

Sequence	RNAcompete 7-mer binding Z-score
ACGAGGC	0.319
UGUGGGG	3.96
UGGUGGA	2.86
GGUGGUU	2.61
GGCUCAU	-0.318
GGAGAGG	3.41
UCUGCAG	-0.629
CCUUACG	-0.818
AUGGAAA	2.57
GUCUUUA	-0.652
AUUGGGA	2.83
CGAAGGG	2.43
AGGGGAU	3.64
AAGGUUU	2.51
GGUGGAU	2.75
GGGGGAU	3.32
GCUCAAG	-0.386
CGGUCUU	-0.607
AGGGAUU	2.3
UGGGGUG	4.74
CUCGCAC	-0.587
